# ALDH1A1 block = blocks purified human ALDH1A1 activity; P00352; Purified ALDH1A1, NADH fluorescence, propionaldehyde substrate; Potency, µM (doses to about 75.3 µM), for inactives: at the highest dose activity, negative = inhibition, usual class: inhibitors; 7.3% of 220,000 active; AID 1030;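 further: potency means the concentration at half of the fitted maximal effect; plate controls were no enzyme wells and a reference inhibitor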
# Target sequence (P00352 whole entry, looked up): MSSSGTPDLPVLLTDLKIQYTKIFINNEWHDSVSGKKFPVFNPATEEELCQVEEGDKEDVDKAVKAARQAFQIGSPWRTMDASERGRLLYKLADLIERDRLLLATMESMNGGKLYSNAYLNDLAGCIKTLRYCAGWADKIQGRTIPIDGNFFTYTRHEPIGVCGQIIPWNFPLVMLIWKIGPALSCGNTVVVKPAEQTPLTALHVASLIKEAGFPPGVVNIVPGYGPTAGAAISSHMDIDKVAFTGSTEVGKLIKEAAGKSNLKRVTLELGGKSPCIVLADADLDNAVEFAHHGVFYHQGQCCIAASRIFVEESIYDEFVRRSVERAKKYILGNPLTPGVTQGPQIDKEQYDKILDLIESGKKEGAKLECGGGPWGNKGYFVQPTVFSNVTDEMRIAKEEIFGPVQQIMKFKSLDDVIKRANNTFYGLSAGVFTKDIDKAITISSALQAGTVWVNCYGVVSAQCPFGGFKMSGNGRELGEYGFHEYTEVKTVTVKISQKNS
# HPGD block = HPGD (human) dehydrogenase inhibition; P15428; purified HPGD, NADH fluorescence kinetic, PGE2 substrate; Potency, µM, inactives show top-dose activity change, negative = inhibition, usual class: inhibitors; 4.3% of 150,000 active; further: potency means the concentration at half of the fitted maximal effect
#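 20 nM HPGD preincubated 15 min at room temperature with compound in 50 mM Tris-HCl pH 8, 0.01% Tween 20. Started with 1 mM NAD+ and 30 uM prostaglandin E2; NADH fluorescence (360/450 nm) read 5 times over 30-s intervals, last minus first.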
# PNC inhibitor = inhibitors of perinucleolar compartment assembly; PC3M PTB-GFP, PNC prevalence imaging, 16 h; active compounds read low; activity change (PNC), negative = inhibition, % at 10 µM; 3.1% of 140,000 active; AID 2417;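 active means readout at or below -70, meaning at least 70% loss of cells showing the perinucleolar compartment, a nuclear body marking cancer cells; inconclusive means readout between -30 and a set limit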;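 further: plate controls were DMSO wells for no effect and camptothecin positive control wells for full effect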
#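 Read-out is percentage of cells bearing a perinucleolar compartment, from automated 20x imaging of fixed, Hoechst-stained PC3M PTB-GFP cells. Cells were seeded 4 h, then exposed 16 h to compound (23 nl of library stock) in duplicate plates.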
# Starred values were filed as active, the others as inactive; ? = inconclusive; . = no result shown; [ ] = dose if it differs, or a comment. Shown are actives, neighbours in structure and some others; about 11% of the full set was active somewhere. Unless noted, the call rests on the fitted dose curve; in most records, active means well fitted inhibition curve with a large enough effect (not every such curve was filed as active); inconclusive means small, poorly fitted or top-dose-only effect, or another doubt; inactive means no such curve, though single readings can be large or run the other way. Unless noted, on the % scale 0 is the no-effect control and ±100 the full control effect.
SMILES,ALDH1A1 block,HPGD block,PNC inhibitor
O=C(COc1ccc(Cl)cc1Cl)N1CCCN(C(=O)COc2ccc(Cl)cc2Cl)CC1,7.9%,-0.5%,3.3
CCOc1cccc(-c2nnc(SCC(=O)Nc3cc(OC)cc(OC)c3)n2N)c1,-10.2%,16.8%,?
CC1CC1C(=O)OCC(=O)NCc1ccccc1Cl (centres undefined),?,-15.7%,29.6
O=C1CC(SCc2nc3ccccc3[nH]2)C(=O)N1c1cccc(Cl)c1 (centres undefined),11.2µM*,-18.9%,?
O=C(O)CN(CCN(CC(=O)O)CC(=O)O)CCN(CC(=O)O)CC(=O)O,8.9%,-18.8%,.
COc1cccc(-c2cc(C(=O)Nc3cccc(O)c3)no2)c1,?,-19.2%,-11.8
CCOc1ccc(S(=O)(=O)N(C)CCO)cc1-c1nc2c(C(C)(C)C)nn(C)c2c(=O)[nH]1,?,.,21.2
Clc1cc2c(nn1)Nc1ccccc1S2,11.2%,.,.
COC(=O)N1CCC2(CC1)CN(c1ccccc1)C2,-2.3%,-3.1%,.
Cc1ccc(SCCC(=O)N2CCCC2)cc1,?,14.1µM*,?
CCS(=O)(=O)c1ccc2oc(SCC(=O)NC34CC5CC(CC(C5)C3)C4)nc2c1,0.5%,-13.5%,-25.7
CCOc1cccc(-c2nnc(SCC(=O)Nc3ccc(OC)c(OC)c3)n2N)c1,-2.9%,-3.4%,-108.0*
COCCNC(=O)CCc1nc(-c2ccccc2)no1,2.1%,15.8µM*,29.7
O=C(COc1ccccc1-c1ccccc1)NCc1cccc(Cl)c1,4.1%,.,?
Cc1nonc1OCCNCc1c(C(=O)N(C)C)nc2ccc(Cl)cn12,0.2%,.,.
Cc1cc(C)c(NC(=O)C2CC(=O)N(Cc3ccccc3)C2)c(C)c1 (centres undefined),12.5%,.,.
CCOc1ccc(OCC)c(NC(=O)CSc2nc3c(c(=O)n(C)c(=O)n3C)n2C(C)C)c1,8.91µM*,.,-16.9
O=S(=O)(CC(CN1CCCC1)N1CCCC1)c1ccc2ccccc2c1 (centres undefined),?,-11.3%,-100.0*
O=C(Nc1ccccc1C(=O)NCc1ccco1)c1ccccc1,-7.9%,-12.4%,?
CCOc1ccc(/C=C2\SC(=S)N(C)C2=O)cc1OC,5.5%,.,.
O=C(Nc1ccccc1Cl)N1CCN(c2ccc3nnc(-c4ccccc4)n3n2)CC1,?,?,12.3
COc1ccc(CNC(=O)/C=C/c2ccco2)cc1OC,3.55µM*,.,.
CC(C)CC(=O)c1c[nH]c(C(=O)NCC2CCCO2)c1 (centres undefined),?,20µM*,-4.2
Cc1ccc(-n2c(SCn3nnc4ccccc4c3=O)nnc2-c2cccnc2)c(C)c1,22.4µM*,-20.9%,5.6
Cn1cnnc1SCC(=O)N1CCC(Cc2ccccc2)CC1,5.8%,-3.2%,-2.1
SMILES,ALDH1A1 block,HPGD block,PNC inhibitor
O=C(c1cccc(F)c1)N1CCC(N2CCOCC2)CC1,14.1µM*,-8.4%,1.0
Cc1ccc(/C=C/C(=O)N2CCN(c3ncccn3)CC2)o1,3.55µM*,20µM*,-10.0
COc1ccc(-n2c(COc3ccc4c(c3)OCO4)nnc2SCC(=O)O)cc1,2.51µM*,.,.
Cc1ccc(/C=N/NC(=O)CNC(=O)Cc2ccccc2)o1,1.5%,-12.1%,-14.5
CN(C)c1ccc(NC2=C(Cl)C(=O)c3ccccc3C2=O)cc1,?,14.1µM*,26.3
N#C/C(=C/c1ccc(N2CCCCC2)o1)c1cccc(F)c1,?,?,21.8
CC(=O)Nc1ccc(NC(=O)COC(=O)Cc2cccs2)cc1,-4.6%,-8.3%,21.0
O=C(c1ccccc1)c1cnc2ccc(Cl)cc2c1N1CCOCC1,-6.4%,.,.
O=C(CCl)Nc1ccccc1C(=O)c1ccccc1,25.1µM*,.,.
Cc1cc(NC(=O)CN2C(=O)C3CC=CCC3C2=O)no1 (centres undefined),5.4%,3.1%,2.3
CCOc1ccc(NS(=O)(=O)c2ccc(NC(=O)c3cccnc3)c(OC)c2)cc1,7.7%,.,.
CCc1cccc(CC)c1NC(=O)COn1nnc2ccc(C(F)(F)F)cc21,6.2%,-7.7%,-11.0
COC(=O)C1=C(C(=O)OC)[C@@H]2N(Cc3ccccc3)c3ccccc3[C@@]23C[C@@H](C(=O)OC)N(S(=O)(=O)c2ccc(Br)cc2)C3=N1,-2.4%[13.5 µM],-8.3%,.
C=CC(N)CCC(=O)O (centres undefined),-3.6%,-8.5%,.
CSCc1ccc(C(=O)Nc2ccc(C(N)=O)cc2)cc1,9.8%,.,.
Cc1ccccc1N1C(S)=C(C#N)C(=O)NC12CCCCC2,2.9%,-15.7%,-8.6
COC(=O)C1=C(C)NC(C)=C(C(=O)OC)C1c1ccc(N(C)C)cc1,-2.0%,-12.6%,?
O=C(COC(=O)CCc1nc2ccccc2c(=O)[nH]1)NC(=O)NC1CCCC1,-4.5%,-8.4%,21.1
CCOC(=O)C(NC(=O)N(C)C)(Nc1sc(C)c(CC)c1C#N)C(F)(F)F (centres undefined),?,14.1µM*,-9.3
Cc1ccc(-c2csc(NC(=O)C3CCN(S(=O)(=O)c4cccs4)CC3)n2)cc1,-0.2%,-1.0%,1.1
O=C(NCCCN1CCOCC1)/C(=C/c1ccc(F)cc1)NC(=O)c1ccccc1,8.4%,.,.
COC(=O)c1ccc(C(NC(=O)OCc2ccccc2)/C(F)=C/[C@@H](C)C(=O)NCc2ccc(-c3ccccc3)cc2)cc1 (some centres undefined),-4.4%,-9.9%,-19.1
O=C1/C(=C\c2ccco2)CCC/C1=C\c1ccco1,5.62µM*,-17.0%,57.0
CCC(C)NC(=O)CSC1=Nc2ccccc2C2=NC(CC(=O)NCc3ccccc3)C(=O)N12 (centres undefined),?,?,-100.0*
Cn1c(=O)[nH]c(=O)c2c1nc(Br)n2C/C=N/NC(=O)c1ccccc1,1.0%,.,.
SMILES,ALDH1A1 block,HPGD block,PNC inhibitor
Cc1nc(=O)c(-c2ccccc2)c(C)n1-c1cccc(C(=O)O)c1,-6.0%,.,-100.5*
O=C(NC(=S)Nn1cnnc1)c1ccccc1Cl,10µM*,.,.
CC(C)N1C(=O)S/C(=C/c2ccc3c(c2)n(C)c(=O)n3C)C1=O,8.91µM*,?,84.9
Cc1cc(NC(=O)CSc2nc(=O)cc(N)n2-c2ccc(Cl)cc2)no1,-2.6%,.,.
CN(C)c1ccc(/C=N/N2C(=S)SC(C)(C)C2N(O)C(=O)Nc2ccc([N+](=O)[O-])cc2)cc1 (centres undefined),12.6µM*,-11.8%,29.0
COc1cccc(C(=O)Nc2cccc(-c3nc4ncccc4o3)c2C)c1,?,-16.0%,34.7
Nc1ncnc2c1ncn2[C@@H]1O[C@H](COP(=O)(O)OP(=O)(O)O)[C@@H](O)[C@H]1O,0.6%,-3.8%,.
CCOC(=O)C1(Cc2cccc(F)c2)CCN(Cc2cnn(CC)c2C)CC1,-13.8%,.,.
CCOc1ccccc1Nc1nc(-c2sc(NC(=O)c3ccccc3)nc2C)cs1,?,-22.5%,24.8
CCOc1ccccc1NC(=O)C(Sc1ccccc1)c1ccccc1 (centres undefined),-4.5%,-14.6%,-7.9
Cc1ccc(-c2nn(CCC(=O)NCC3CCCO3)c(=O)c3ccccc23)cc1 (centres undefined),?,-21.0%,6.4
Cc1ccc(C(=O)N2CC(=O)Nc3ccc(F)cc3C2c2ccccc2)cc1[N+](=O)[O-] (centres undefined),-9.0%,-0.5%,8.2
CC1CCCN(C(c2cccs2)c2nnnn2Cc2ccccc2)C1 (centres undefined),3.16µM*,-18.2%,15.4

# High-throughput results deposited in PubChem BioAssay by National Center for Advancing Translational Sciences (NCATS).
